Test results from PubChem BioAssay AID1159580 (chemical genetic matrix, 2015).
About 2,000 (36%) of roughly 5,500 compounds were called active. Inconclusive results (about 18%) are left out. Some of the results follow. Values without a mark were called inactive. Rule as the data show it: active = normalized growth mostly below about 0.91 (no sharp cut-off); inconclusive = no clear call, values can overlap the other calls; inactive = mostly above about 0.92.

Test: chemical genetic growth profiling, strain panel (AID 1159580);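 also: tested at 20 µM; growth read once vehicle control cultures reached saturation at 30 °C; 1 = growth at the plate median or of vehicle wells; lower values mean less growth of the strain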
Settings: S. cerevisiae deletion strains, growth OD

**Q.** Which results are given for `CC(C)(C)C(=O)C(Oc1ccc(Cl)cc1)n1cncn1` (stereo not given)?
**A.** normalized growth (locus YAL021C, strain ccr4, hits give low values): 0.639 (active); normalized growth (locus YAL026C, strain drs2, hits give low values): 0.081 (active); normalized growth (locus YAL030W, strain snc1, hits give low values): 0.133 (active); normalized growth (locus YBL061C, strain skt5, hits give low values): 0.136 (active); normalized growth (locus YBR009C, strain hhf1, hits give low values): 0.133 (active); normalized growth (locus YBR023C, strain chs3, hits give low values): 0.131 (active); normalized growth (locus YBR171W, strain sec66, hits give low values): 0.591 (active); normalized growth (locus YBR231C, strain swc5, hits give low values): 0.119 (active); normalized growth (locus YBR279W, strain paf1, hits give low values): 0.198 (active); normalized growth (locus YCL011C, strain gbp2, hits give low values): 0.124 (active); normalized growth (locus YCL016C, strain dcc1, hits give low values): 0.129 (active); normalized growth (locus YCL061C, strain MRC1, hits give low values): 0.203 (active); normalized growth (locus YCL069W, strain vba3, hits give low values): 0.106 (active); normalized growth (locus YCR088W, strain abp1, hits give low values): 0.25 (active); normalized growth (locus YDL005C, strain med2, hits give low values): 0.565 (active); normalized growth (locus YDL040C, strain nat1, hits give low values): 0.272 (active); normalized growth (locus YDR001C, strain nth1, hits give low values): 0.221 (active); normalized growth (locus YDR069C, strain doa4, hits give low values): 0.655 (active); normalized growth (locus YDR137W, strain rgp1, hits give low values): 0.779 (active); normalized growth (locus YDR159W, strain sac3, hits give low values): 0.171 (active); normalized growth (locus YDR195W, strain ref2): 0.573 (active); normalized growth (locus YDR297W, strain sur2, hits give low values): 0.19 (active); normalized growth (locus YDR334W, strain swr1, hits give low values): 0.141 (active); normalized growth (locus YDR335W, strain msn5, hits give low values): 0.223 (active); normalized growth (locus YDR392W, strain spt3, hits give low values): 0.104 (active); normalized growth (locus YEL003W, strain gim4, hits give low values): 0.154 (active); normalized growth (locus YEL037C, strain rad23, hits give low values): 0.268 (active); normalized growth (locus YEL061C, strain CIN8 (second series), hits give low values): 0.139 (active); normalized growth (locus YER015W, strain faa2, hits give low values): 0.201 (active); normalized growth (locus YER016W, strain bim1, hits give low values): 0.187 (active); normalized growth (locus YER111C, strain swi4, hits give low values): 0.758 (active); normalized growth (locus YER155C, strain BEM2 (second series), hits give low values): 0.746 (active); normalized growth (locus YFR010W, strain ubp6, hits give low values): 0.558 (active); normalized growth (locus YGL167C, strain pmr1, hits give low values): 0.923; normalized growth (locus YGL173C, strain kem1, hits give low values): 0.701 (active); normalized growth (locus YGL227W, strain vid30, hits give low values): 0.158 (active); normalized growth (locus YGL240W, strain doc1, hits give low values): 0.714 (active); normalized growth (locus YGL253W, strain hxk2, hits give low values): 0.0776 (active); normalized growth (locus YHR013C, strain ard1, hits give low values): 0.162 (active); normalized growth (locus YHR027C, strain rpn1, hits give low values): 0.337 (active); normalized growth (locus YHR030C, strain SLT2, hits give low values): 0.113 (active); normalized growth (locus YHR079C, strain IRE1, hits give low values): 0.264 (active); normalized growth (locus YHR142W, strain chs7, hits give low values): 0.107 (active); normalized growth (locus YJL092W, strain hpr5, hits give low values): 0.177 (active); normalized growth (locus YJL095W, strain BCK1 (second series), hits give low values): 0.0779 (active); normalized growth (locus YJL095W, strain BCK1, hits give low values): 0.129 (active); normalized growth (locus YJL115W, strain asf1, hits give low values): 0.396 (active); normalized growth (locus YJL129C, strain trk1, hits give low values): 0.183 (active); normalized growth (locus YJL154C, strain vps35, hits give low values): 0.409 (active); normalized growth (locus YJL164C, strain tpk1, hits give low values): 0.11 (active); normalized growth (locus YJL166W, strain qcr8, hits give low values): 0.109 (active); normalized growth (locus YJL187C, strain SWE1, hits give low values): 0.135 (active); normalized growth (locus YJR066W, strain TOR1, hits give low values): 0.14 (active); normalized growth (locus YKL160W, strain elf1, hits give low values): 0.112 (active); normalized growth (locus YKR026C, strain gcn3, hits give low values): 0.47 (active); normalized growth (locus YKR091W, strain srl3, hits give low values): 0.247 (active); normalized growth (locus YLL001W, strain dnm1, hits give low values): 0.168 (active); normalized growth (locus YLL026W, hits give low values): 0.0984 (active); normalized growth (locus YLL041C, strain sdh2, hits give low values): 0.159 (active); normalized growth (locus YLR027C, strain aat2, hits give low values): 0.115 (active); normalized growth (locus YLR113W, strain HOG1, hits give low values): 0.308 (active); normalized growth (locus YLR221C, strain rsa3, hits give low values): 0.118 (active); normalized growth (locus YLR258W, strain gsy2, hits give low values): 0.133 (active); normalized growth (locus YLR262C, strain YPT6 (second series), hits give low values): 0.66 (active); normalized growth (locus YLR320W, strain mms22, hits give low values): 0.125 (active); normalized growth (locus YLR342W, strain FKS1, hits give low values): 0.155 (active); normalized growth (locus YLR357W, strain rsc2, hits give low values): 0.513 (active); normalized growth (locus YLR370C, strain arc18, hits give low values): 0.184 (active); normalized growth (locus YLR384C, strain iki3, hits give low values): 0.672 (active); normalized growth (locus YML120C, strain ndi1, hits give low values): 0.153 (active); normalized growth (locus YMR058W, strain fet3, hits give low values): 0.184 (active); normalized growth (locus YMR125W, strain sto1, hits give low values): 0.147 (active); normalized growth (locus YMR129W, hits give low values): 0.161 (active); normalized growth (locus YMR205C, strain PFK2, hits give low values): 0.172 (active); normalized growth (locus YMR231W, strain pep5, hits give low values): 0.805 (active); normalized growth (locus YNL071W, strain lat1, hits give low values): 0.0893 (active); normalized growth (locus YNL183C, strain NPR1, hits give low values): 0.178 (active); normalized growth (locus YNL209W, strain ssb2, hits give low values): 0.394 (active); normalized growth (locus YNL248C, strain rpa49, hits give low values): 0.142 (active); normalized growth (locus YNL322C, strain KRE1 (second series), hits give low values): 0.228 (active); normalized growth (locus YNR049C, strain mso1, hits give low values): 0.159 (active); normalized growth (locus YOR001W, strain rrp6, hits give low values): 0.181 (active); normalized growth (locus YOR070C, strain gyp1, hits give low values): 0.0975 (active); normalized growth (locus YOR080W, strain dia2, hits give low values): 0.259 (active); normalized growth (locus YOR083W, strain WHI5, hits give low values): 0.257 (active); normalized growth (locus YOR106W, strain vam3, hits give low values): 0.211 (active); normalized growth (locus YOR231W, strain MKK1, hits give low values): 0.273 (active); normalized growth (locus YOR265W, strain rbl2, hits give low values): 0.164 (active); normalized growth (locus YOR270C, strain vph1, hits give low values): 0.123 (active); normalized growth (locus YOR290C, strain snf2, hits give low values): 0.153 (active); normalized growth (locus YPL051W, strain arl3, hits give low values): 0.357 (active); normalized growth (locus YPL078C, strain atp4, hits give low values): 0.203 (active); normalized growth (locus YPL106C, strain sse1, hits give low values): 0.156 (active); normalized growth (locus YPL240C, strain hsp82, hits give low values): 0.166 (active); normalized growth (locus YPL256C, strain CLN2, hits give low values): 0.357 (active)
